Reference: PubChem BioAssay (NCATS)
Records with an inconclusive call do not appear. A call without a number means that no potency is given here. A structure can be active in one record and inactive in another. Calls of active or inactive are those of the source. Calls follow the shape of the dose curve; as a rule, active = well fitted inhibition curve with a large enough effect; inconclusive = small, poorly fitted or top-dose-only effect; inactive = flat fitted curve, though single readings scatter.
Potency is read from the fitted curve at half-maximal effect.

What follows are compounds tested against Glutathione peroxidase 1 (Homo sapiens) (UniProt P07203) (assay: Primary qHTS Assay for Inhibitors of Recombinant Selenoprotein Glutathione Peroxidase 1 (GPX1) (AID 1845191; also: nearly all actives have a fitted effect of over 65% in size)). Conditions: recombinant GPX1, GR-coupled NADPH fluorescence, 15 min; series mostly up to 48.8 µM; activity, negative = inhibition: at the top concentration.
Sequence of Glutathione peroxidase 1 (Homo sapiens) (P07203 whole entry, looked up): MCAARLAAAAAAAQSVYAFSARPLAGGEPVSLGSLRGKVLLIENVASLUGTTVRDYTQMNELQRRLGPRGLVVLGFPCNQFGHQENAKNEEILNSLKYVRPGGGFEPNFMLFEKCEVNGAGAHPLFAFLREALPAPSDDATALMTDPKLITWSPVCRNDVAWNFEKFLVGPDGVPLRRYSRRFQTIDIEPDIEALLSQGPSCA
From the text: Assay Provider: Elias S.J. Arner MD PhD.
Department of Medical Biochemistry and Biophysics
Karolinska Institutet, Solna, Stockholm, Sweden
Selenoprotein glutathione peroxidases (GPX), like the ubiquitously expressed GPX1 and the ferroptosis modulator GPX4, enact their antioxidant activities by reducing hydroperoxides using glutathione. […] GPX1 and GPX4 inhibitors have thus shown promise as anti-cancer agents. Existing inhibitors are often promiscuous, or modulate GPX activity only indirectly, so novel direct inhibitors identified through screening against GPX1 and GPX4 could be valuable. Here, we developed optimized glutathione reductase (GR)-coupled GPX assays for the biochemical high-throughput screen (HTS) of almost 12,000 compounds with known mechanisms of action. Initial hits were triaged using a GR counter-screen, assessed for isoform specificity using a separate GPX2 assay, and were assessed for general selenocysteine-targeting activity using a thioredoxin reductase (TXNRD1) assay. With this suite of assays, we identified novel GPX1/GPX2- and GPX4-specific inhibitors and can here present a validated pipeline for future discovery research for selenoprotein-targeting agents.
SEQUENCE No. (e.g., 1, 2, 3, etc.); […] (e.g., Cells, Incubation, Reagent, etc.); VALUE; DESCRIPTION.
1; Reagent 1; 3 uL; GPx1 enzyme or no enzyme control in 1536-well, black, solid Greiner assay plate.
2; Compound; 25 nL; Kalypsis pin tool (Wako USA) equipped with a 1536-well pin head.
3; Incubation; 30 min; room temperature.
4; Reagent 2; 1 uL; 10 nM GPX1, 1 mM GSH, 0.5 mM CHP, 0.5 mM NADPH, 100 nM GR, 0.01% BSA substrate
5; Detection; Fluorescence; ViewLux microplate reader, excitation 340 nm and emission 450 nm.
6; Incubation; 15 min; room temperature.
7; Detection; Fluorescence; ViewLux microplate reader, excitation 340 nm and emission 450 nm.
NOTES (numbers refer to Sequence numbers above)
1. 3 uL of 16.66 nM GPX1 and 0.016% BSA in assay buffer (50 mM Tris-HCl, 2 mM EDTA (pH 7.5), 150 mM NaCl) was added to columns 3-48 of 1536-well assay plates using a BioRAPTR Flying Reagent Dispenser (Let's Go Robotics (LGR), Carlsbad, CA). A no-enzyme control (0.01% BSA in TES assay buffer) was added to columns 1-2.
2. 25 nL of test compounds and DMSO controls were added to each well with a pin tool (Kalypsys).
3. The assay plates were incubated for 30 minutes at room temperature.
4. 1 uL of master mix (500 nM glutathione reductase (GR), 5 mM reduced glutathione (GSH), 2.5 mM NADPH in assay buffer) was added. 1 uL of cumene hydroperoxide (CHP) ([2.5 mM] in 50% EtOH) was then added within 5 minutes to initiate the reaction. Final concentrations were: 10 nM GPX1, 1 mM GSH, 0.5 mM CHP, 0.5 mM NADPH, 100 nM GR, 0.01% BSA.
5. Initial fluorescence readout (t=0) at 340/450 nm was measured using a ViewLux multimodal detector (PerkinElmer, Waltham, MA).
7. Endpoint fluorescence readout (t=15) at 340/450 nm was measured 15 min after room temperature incubation.
`N=C(N)c1ccc(OCCCCCOc2ccc(C(=N)N)cc2)cc1` was tested, and the Potency was “inactive”.
With `CN(C)CCc1c[nH]c2ccc(C[C@H]3COC(=O)N3)cc12` the Potency was “inactive”.
In the case of `CC1CC2C3CCC4=CC(=O)C=C[C@]4(C)[C@@]3(F)[C@@H](O)C[C@]2(C)[C@@]1(O)C(=O)CO` (stereo not given in full), the “outcome” value is reported as “inactive”.
`CC(C)C1CCC(C(=O)N[C@H](Cc2ccccc2)C(=O)O)CC1` (stereo not given in full) was tested, and the Potency was “inactive”.
For `COCCCOc1cc(C[C@@H](C[C@H](N)[C@@H](O)C[C@H](C(=O)NCC(C)(C)C(N)=O)C(C)C)C(C)C)ccc1OC`, the Potency was “inactive”.
For `CCc1cc(C(N)=S)ccn1`, the “activity, negative = inhibition” value was -2.43% (inactive).
For `CC(=O)[C@H]1CC[C@H]2[C@@H]3CCC4=CC(=O)CC[C@]4(C)[C@H]3CC[C@]12C`, the Potency was “inactive”.
With `COc1c(N2CCNC(C)C2)c(F)cc2c(=O)c(C(=O)O)cn(C3CC3)c12` (stereo not given) the “activity, negative = inhibition” value was -21.5% (inactive).
With `CC(C)Cn1cnc2c(N)nc3ccccc3c21` the Potency was “inactive”.
For `C[C@]12C=CC(=O)C=C1CC[C@@H]1[C@@H]2C(=O)C[C@@]2(C)[C@H]1CC[C@]2(O)C(=O)CO`, the Potency was “inactive”.
For `COC(=O)Nc1nc2ccc(S(=O)c3ccccc3)cc2[nH]1` (stereo not given), the Potency was “inactive”.
`CC(C)(C)NC(=O)[C@H]1CC[C@H]2[C@@H]3CC[C@H]4NC(=O)C=C[C@]4(C)[C@H]3CC[C@]12C` was tested, and the Potency was “inactive”.
For `Cn1c(=O)c2c(ncn2CC(O)CO)n(C)c1=O` (stereo not given), the Potency was “inactive”.
In the case of `COc1ccc2cc3[n+](cc2c1OC)CCc1cc2c(cc1-3)OCO2`, the “activity, negative = inhibition” value is reported as -36.5% (inactive).
For `Nc1[nH]c(=O)ncc1F`, the Potency was “inactive”.
In the case of `COc1cc2nc(N3CCCN(C)CC3)nc(NC3CCN(Cc4ccccc4)CC3)c2cc1OC`, the “outcome” value is reported as “inactive”.
In the case of `Cc1ccnc2c1NC(=O)c1cccnc1N2C1CC1`, the “outcome” value is reported as “inactive”.
`CO[C@@H]1[C@@H](OC(N)=O)[C@@H](O)[C@H](Oc2ccc3c(O)c(NC(=O)c4ccc(O)c(CC=C(C)C)c4)c(=O)oc3c2C)OC1(C)C` was tested, and the Potency was “inactive”.
For `Cc1cc(NS(=O)(=O)c2ccc(N)cc2)no1`, the “activity, negative = inhibition” value was -19% (inactive).
With `CCn1cc(C(=O)O)c(=O)c2cc(F)c(N3CCN(C)CC3)cc21` the “outcome” value was “inactive”.
In the case of `Cc1ccc(S(=O)(=O)N[C@@H](Cc2ccccc2)C(=O)CCl)cc1`, the Potency is reported as “inactive”.
For `COC(=O)Nc1nc2ccc(Sc3ccccc3)cc2[nH]1`, the Potency was “inactive”.
In the case of `CCOC(=O)[C@H](CCc1ccccc1)N[C@H]1CCc2ccccc2N(CC(=O)O)C1=O`, the Potency is reported as “inactive”.
In the case of `CN1CCN(c2c(F)cc3c(=O)c(C(=O)O)cn4c3c2OCN4C)CC1`, the “activity, negative = inhibition” value is reported as -6.8% [at 27.7 µM] (inactive).
`O=c1cc(O)c(Cl)c[nH]1` was tested, and the “outcome” value was “inactive”.
`Cc1cccc(Nc2ccncc2S(=O)(=O)NC(=O)NC(C)C)c1` was tested, and the “activity, negative = inhibition” value was -4.1% (inactive).
For `NC(N)=NC(N)=NCCc1ccccc1`, the “outcome” value was “inactive”.
For `CC(C)(C)C(=O)OCOP(=O)(COCCn1cnc2c(N)ncnc21)OCOC(=O)C(C)(C)C`, the Potency was “inactive”.
With `C[C@@H]1CN(c2c(F)c(N)c3c(=O)c(C(=O)O)cn(C4CC4)c3c2F)C[C@H](C)N1` the Potency was “inactive”.
For `CCCCc1oc2ccc(NS(C)(=O)=O)cc2c1C(=O)c1ccc(OCCCN(CCCC)CCCC)cc1`, the Potency was “inactive”.
`CCCc1cc(C(N)=S)ccn1` was tested, and the Potency was “inactive”.
With `O=C(O)c1cccnc1` the Potency was “inactive”.
For `CN(Cc1cc(Br)cc(Br)c1N)C1CCCCC1`, the Potency was “inactive”.
For `Oc1c(Cl)cc(Cl)c2cccnc12`, the “activity, negative = inhibition” value was -4.81% (inactive).
In the case of `C1CCC(C(CC2CCCCN2)C2CCCCC2)CC1` (stereo not given), the Potency is reported as “inactive”.
For `CC(N)C12CC3CC(CC(C3)C1)C2` (stereo not given), the Potency was 6.4 µM (active) and inactive.
In the case of `CN1CCCC(n2nc(Cc3ccc(Cl)cc3)c3ccccc3c2=O)CC1` (stereo not given), the “activity, negative = inhibition” value is reported as -2.34% (inactive).
For `O=C(O)C1CCCN(CCC=C(c2ccccc2)c2ccccc2)C1` (stereo not given), the Potency was “inactive”.
In the case of `COC(=O)Nc1nc2ccc(C(=O)c3ccccc3)cc2[nH]1`, the Potency is reported as “inactive”.
`Cc1noc(NS(=O)(=O)c2ccc(N)cc2)c1C` was tested, and the “activity, negative = inhibition” value was 0.178% (inactive).
